Data as given in the supplement of paper PMC13380429.

System: Vero E6 infected with SARS-CoV-2
Assay: inhibition of SARS-CoV-2 cytopathic effect; higher = more antiviral protection, active = above 15
Conditions: 48 h

Measured: inhibition of SARS-CoV-2 cytopathic effect

c1ccc(-c2n[nH]cc2-c2ccnc3ccccc23)nc1
inactive: 1 nM 1.81% | 8.33 nM -0.93% | 100 nM -2.43% | 833.33 nM -2.05% | 10000 nM -1.69%

Clc1cccc(Cl)c1CSc1nnc(-c2cnccn2)s1 [yoda-1]
inactive: 1 nM 1.9% | 8.33 nM 3.59% | 100 nM -0.57% | 833.33 nM 2.67% | 10000 nM 9.5%

CCOC(=O)C1=CCCC[C@H]1S(=O)(=O)Nc1ccc(F)cc1Cl [resatorvid]
inactive: 1 nM 1.61% | 8.33 nM 1.54% | 100 nM 3.21% | 833.33 nM 0.29% | 10000 nM -0.49%

Cc1c(O)c(=O)n(-c2ccccc2)n1C [4-hydroxy-phenazone]
inactive: 1 nM -1.11% | 8.33 nM 0.39% | 100 nM 4.58% | 833.33 nM -1.8% | 10000 nM -2.04%

CCO[C@H]1O[C@@H]2O[C@@]3(C)CC[C@H]4[C@H](C)CC[C@@H]([C@H]1C)[C@@]24OO3 [artemotil]
inactive: 1 nM -0.58% | 8.33 nM -2.88% | 100 nM 1.56% | 833.33 nM 0.29% | 10000 nM 1.11%

CN1CCN(C(c2ccccc2)c2ccccc2)CC1 [cyclizine]
inactive: 1 nM -1.86% | 8.33 nM -1.86% | 100 nM -1.97% | 833.33 nM -0.45% | 10000 nM 0.42%

CCOC(=O)C1=C(C)NC(C)=C(C(=O)OC)[C@@H]1c1cccc([N+](=O)[O-])c1 (racemic) [nitrendipine]
inactive: 1 nM 1.59% | 8.33 nM 0.33% | 100 nM -3.74% | 833.33 nM -0.45% | 10000 nM 4.26%

CC(C)(C)NC(=O)N[C@H](C(=O)N1C[C@H]2[C@@H]([C@H]1C(=O)NC(CC1CCC1)C(=O)C(N)=O)C2(C)C)C(C)(C)C (stereo not given in full) [Boceprevir]
inactive: 1 nM 0.22% | 8.33 nM 1.1% | 100 nM -0.28% | 833.33 nM -1.99% | 10000 nM -0.53%

COC(=O)N[C@H](C(=O)N1CC2(CC2)C[C@H]1c1nc(-c2ccc3c(c2)C(F)(F)c2cc(-c4ccc5[nH]c([C@@H]6[C@H]7CC[C@H](C7)N6C(=O)[C@@H](NC(=O)OC)C(C)C)nc5c4)ccc2-3)c[nH]1)C(C)C [ledipasvir]
inactive: 1 nM -1% | 8.33 nM 1.14% | 100 nM -1.6% | 833.33 nM -5.39% | 10000 nM -5.41%

C[C@]12CC[C@H](O)CC1=CC[C@@H]1[C@@H]2CC[C@]2(C)C(c3cccnc3)=CC[C@@H]12 [Abiraterone (CB-7598)]
inactive: 1 nM 2.77% | 8.33 nM 5.09% | 100 nM 3.28% | 833.33 nM 2.56% | 10000 nM 1.88%

O=C1c2c(O)ccc(O)c2C(=O)c2c(NCCNCCO)ccc(NCCNCCO)c21 [mitoxantrone]
inactive: 1 nM 0.83% | 8.33 nM 0.03% | 100 nM -2.74% | 833.33 nM -4.43% | 10000 nM -11.1%

CC(=O)NCC(=O)N1[C@@H]2CC[C@H]1c1ccc(Nc3ncc(C(F)(F)F)c(NC4CCC4)n3)cc12
inactive: 1 nM -2.51% | 8.33 nM -1.15% | 100 nM -2.99% | 833.33 nM -4.63% | 10000 nM -15.4%

O=C(Nc1cnc(Cl)nc1)c1ccc(F)c(F)c1
inactive: 1 nM 1.95% | 8.33 nM 1.13% | 100 nM 2.59% | 833.33 nM -0.85% | 10000 nM 0.14%

CC1/C=C/C=C/C=C/C=C/C=C/C=C/C=C/C(OC2O[C@H](C)[C@@H](O)[C@H](N)[C@@H]2O)CC(O)C(C(=O)O)C(O)CC(=O)CC(O)CC(O)CC(O)CC(=O)CCCC(=O)CC(=O)OC1C(C)CC(C)C(O)CC(=O)c1ccc(N)cc1 (stereo not given in full) [candicidin]
inactive: 1 nM -0.52% | 8.33 nM 4.78% | 100 nM 3.57% | 833.33 nM 4.79% | 10000 nM -2.56%

Cc1cccc(C)c1NC(=O)C1CCCCN1C (stereo not given) [mepivacaine]
inactive: 1 nM -3.62% | 8.33 nM -1.78% | 100 nM -2.27% | 833.33 nM -0.18% | 10000 nM 0.81%

COc1cn(-c2ccc(-n3cccn3)cc2F)nc(-c2ccnn2-c2ccccc2)c1=O
inactive: 1 nM 1.53% | 8.33 nM 3.16% | 100 nM 0.79% | 833.33 nM 2.26% | 10000 nM 0.75%

Cc1cc(-c2ccc(CC(=O)Nc3ccc(-c4cccnc4)cc3)cc2)ccn1
inactive: 1 nM -2.73% | 8.33 nM -2.58% | 100 nM -2.93% | 833.33 nM 4.57% | 10000 nM 7.2%

O=C(CN1C(=O)C2(CCCC2)NC[C@H]1c1cc(F)cc(F)c1)Nc1ccc2c(c1)C[C@@]1(C2)C(=O)Nc2ncccc21
inactive: 1 nM -6.85% | 8.33 nM -7.92% | 100 nM -8.42% | 833.33 nM -6.83% | 10000 nM -2.55%

O=C(O)CCCC[C@@H]1CCSS1 [thioctic-acid]
inactive: 1 nM 0.04% | 8.33 nM -0.43% | 100 nM -1.56% | 833.33 nM 1.13% | 10000 nM -3.32%

CCCn1c(=O)c2[nH]c(-c3cnn(Cc4cccc(C(F)(F)F)c4)c3)nc2n(CC)c1=O
inactive: 1 nM 1.43% | 8.33 nM 1.19% | 100 nM 2.16% | 833.33 nM -0.96% | 10000 nM 0.11%

N#Cc1ccc(Oc2ccc3c(c2)COB3O)cc1 [crisaborole]
inactive: 1 nM 0.74% | 8.33 nM 0.97% | 100 nM 1.46% | 833.33 nM -0.75% | 10000 nM 4.65%

O=C(O)[C@H]1CCCN(CCC=C(c2ccccc2)c2ccccc2)C1 (racemic)
inactive: 1 nM -0.52% | 8.33 nM -1.42% | 100 nM -2.13% | 833.33 nM -4.16% | 10000 nM -2.22%

CC(C)(C#N)c1cc(Cn2cncn2)cc(C(C)(C)C#N)c1 [anastrozole]
inactive: 1 nM -1.6% | 8.33 nM 0.38% | 100 nM -0.32% | 833.33 nM -1.74% | 10000 nM -0.89%

CC(C(=O)O)c1ccc2c(c1)Cc1cccnc1O2 (stereo not given) [pranoprofen]
inactive: 1 nM -0.06% | 8.33 nM 4.49% | 100 nM 2.65% | 833.33 nM 1.95% | 10000 nM -1.17%

CC(C)(C)NCC(O)c1cc(O)cc(O)c1 (stereo not given)
inactive: 1 nM -2.09% | 8.33 nM -0.61% | 100 nM -1.85% | 833.33 nM -0.02% | 10000 nM -0.76%

Fc1ccc2c(CCNCc3cccc(OCC(F)(F)C(F)F)c3)c[nH]c2c1 [idalopirdine]
inactive: 1 nM 2.26% | 8.33 nM 0.96% | 100 nM 0.82% | 833.33 nM -0.82% | 10000 nM -3.37%

CCOC(=O)NNc1nncc2ccccc12 [todralazine]
inactive: 1 nM 2.18% | 8.33 nM 1.04% | 100 nM 0.33% | 833.33 nM 0.99% | 10000 nM -0.55%

CC(C)[C@H](CO)Nc1nc(Nc2cccc(Cl)c2)c2ncn(C(C)C)c2n1 [purvalanol-A]
inactive: 1 nM -1.59% | 8.33 nM -0.55% | 100 nM -0.26% | 833.33 nM 2.68% | 10000 nM -2.25%

CCC[C@@H]1C[C@@H](C(=O)N[C@@H]([C@H]2O[C@H](SC)[C@H](O)[C@@H](O)[C@H]2O)[C@H](C)Cl)N(C)C1
inactive: 1 nM 0.61% | 8.33 nM -0.55% | 100 nM -0.83% | 833.33 nM -2.28% | 10000 nM -4.1%

NC1=NCC2c3ccccc3Cc3ccccc3N12 (stereo not given) [epinastine]
inactive: 1 nM -1.87% | 8.33 nM -1.14% | 100 nM 0.71% | 833.33 nM 7.29% | 10000 nM 1.93%

Cc1nnc(C(=O)NC(C)(C)c2nc(C(=O)NCc3ccc(F)cc3)c(O)c(=O)n2C)o1 [raltegravir]
inactive: 1 nM 3.09% | 8.33 nM -0.27% | 100 nM 2.75% | 833.33 nM 1.2% | 10000 nM 1.12%

CC1(C)CCC(C)(C)c2c1cc(C(=O)Nc1cc(F)c(C(=O)O)c(F)c1)c(O)c2Cl
inactive: 1 nM -1.01% | 8.33 nM -0.71% | 100 nM 0.11% | 833.33 nM 2.72% | 10000 nM 3.26%

CN(C)CCOC(c1ccccc1)c1ccccc1 [diphenhydramine]
inactive: 1 nM 0.83% | 8.33 nM 0.08% | 100 nM -0.85% | 833.33 nM 0.48% | 10000 nM -0.92%

Nc1nc(N)c2nc(-c3cccc(O)c3)cnc2n1
inactive: 1 nM -0.93% | 8.33 nM -0.26% | 100 nM 0.04% | 833.33 nM -0.48% | 10000 nM -1.39%

COc1ccc(-n2nc(CCC(=O)N(C)O)cc2-c2ccc(Cl)cc2)cc1 [tepoxalin]
inactive: 1 nM 0.7% | 8.33 nM -1.58% | 100 nM 0.1% | 833.33 nM 1.81% | 10000 nM -0.4%

CO[C@H]1[C@H](O)[C@@H](O)[C@@H](O)[C@H](O)[C@@H]1O [pinitol]
inactive: 1 nM 0.84% | 8.33 nM -0.26% | 100 nM -2.68% | 833.33 nM -0.47% | 10000 nM 1.55%

O=S(=O)(O)c1cc(I)c(O)c2ncccc12 [chiniofon]
inactive: 1 nM -0.29% | 8.33 nM -0.47% | 100 nM -0.93% | 833.33 nM 3.44% | 10000 nM -0.39%

N=C(N)c1cc2ccc(OC(=O)c3cccs3)cc2s1
inactive: 1 nM 1.66% | 8.33 nM 1.86% | 100 nM 2.63% | 833.33 nM -1.57% | 10000 nM 4.87%

CCOC(=O)c1ccc(O)cc1 [ethyl-paraben]
inactive: 1 nM 0.82% | 8.33 nM 3.38% | 100 nM -1.2% | 833.33 nM 0.24% | 10000 nM -1.28%
